Hits are enriched below; roughly 5.1% of the tested compounds scored in any of these assays.
KCC2 mod: KCC2 (human) Cl- transport modulation. AID 1456. actives 2.2% (n = 190,000). KCC2 cells, thallium flux FluoZin-2 fluorescence. Q9H2X9. B-score of Tl+ flux slope (higher = more flux/activation; lower = inhibition) at 10 µM;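 active = thallium flux slope and its plate-corrected score both differing from the plate sample mean at a set confidence after two filtering rounds, in either direction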;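 note: slope of fluorescence scaled to starting intensity during 10 to 20 s after thallium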
RAM network inh: blocks the yeast RAM network | actives 1.8% (n = 190,000) | AID 868 | inhibition, % at 50 µM | S. cerevisiae dse1pr::URA3 reporter, 5-FOA growth OD615, 2 d; analog-sensitive cbk1-as2 kinase mutant strain;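 active = inhibition above a set limit, 3 SD over mean compound inhibition, cut at about 8.4% in these data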;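 note: 0% = DMSO-only wells with no growth and 100% = 10 µM 1-NA-PP1 full growth; inhibition rescues growth on 5-FOA so higher OD means more RAM inhibition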
S1P4 antagonist: blocks the human S1P4 receptor | S1P4-expressing cells, antagonist mode, reporter read-out | AID 1510 | actives 0.26% (n = 220,000) | O95977 | inhibition, % at 4.98 µM; in the data active = inhibition above about 29%;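 note: 0% = wells stimulated with agonist and 100% = vehicle wells without agonist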
Target sequence (O95977 whole entry, looked up): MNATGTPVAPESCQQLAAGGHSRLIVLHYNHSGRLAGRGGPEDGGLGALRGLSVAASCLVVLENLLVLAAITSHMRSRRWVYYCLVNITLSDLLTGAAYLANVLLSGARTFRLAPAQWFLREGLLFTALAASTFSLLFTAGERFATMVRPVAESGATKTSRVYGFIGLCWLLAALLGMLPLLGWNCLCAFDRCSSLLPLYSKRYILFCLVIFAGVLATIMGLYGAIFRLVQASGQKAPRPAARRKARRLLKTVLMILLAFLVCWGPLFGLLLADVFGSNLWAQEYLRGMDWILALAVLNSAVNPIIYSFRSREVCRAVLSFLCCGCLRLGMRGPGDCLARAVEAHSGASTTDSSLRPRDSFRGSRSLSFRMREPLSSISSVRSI
S1P4 agonist: activates the human S1P4 receptor; S1P4-expressing cell line, agonist reporter assay; activation, % at 4.98 µM; actives 0.35% (n = 220,000); O95977; AID 1509; in the data active = activation above about 11%;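 note: 0% = DMSO vehicle and 100% = reference agonist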
ROMK primary: modulators of human ROMK potassium channel; Tet-inducible ROMK, thallium flux fluorescence; actives lie on both sides; B-score at 10 µM; actives 2% (n = 130,000);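 active = signal ratio slope over the read window, or its plate-corrected B-score, at least 3 SD from the plate mean, either direction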;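 note: B-score of the F/F0 ratio slope over 7 to 12 s after thallium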
S1P3 antag: antagonists of human S1P3 receptor; Q99500; CHO S1P3 NFAT-BLA reporter, FRET fluorescence, antagonist mode; inhibition, % at 4.98 µM; actives 0.27% (n = 170,000);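 active = inhibition above the plate cutoff, the mean inhibition of test wells on that plate plus 3 SD, cut at about 28% in these data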;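 note: cells challenged with S1P at its EC80 of 0.8 µM; blue over green emission ratio from cleaved BLA substrate after 4 h stimulation; 0% = S1P-stimulated wells and 100% = unstimulated DMSO-only wells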
S1P4 ag conf: human S1P4 agonism, confirmation; shares compounds with S1P4 agonist; S1P4 agonist cell-based reporter assay; activation, % at 4.98 µM; actives 7% (n = 740); AID 1523; in the data active = activation above about 12%;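 note: 0% = vehicle and 100% = full reference agonist response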
S1P1 ag: counter-screen for S1P4 agonists: agonists of human S1P1; shares compounds with S1P4 agonist; S1P1 agonist cell-based assay, activation; activation, % at 4.98 µM; actives 4% (n = 740); in the data active = activation above about 21%;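 note: 0% = vehicle wells and 100% = reference agonist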
* = called active by the depositor; · = not tested or not shown.

SMILES	KCC2 mod	RAM network inh	S1P4 antagonist	S1P4 agonist	ROMK primary	S1P3 antag	S1P4 ag conf	S1P1 ag
Cc1ccc(NC(=O)Cn2cc3c(n2)CCC(C)C3)cc1 (stereo not given)	1.4	2	3	27*	·	-23	-2	-7
CNNC(=S)Nc1cccc(SC)c1	-1.2	·	-2	2	·	-4	·	·
O=C(c1ccc(NC(=S)Nc2ccc(Cl)c(Cl)c2)cc1)N1CCCC1	0.25	1	-24	23*	·	-18	-2	-2
Cc1cccn2cc(CCNC(=O)c3cccs3)nc12	-1.1	·	-9	0	-1	5	·	·
CC(C)(C)c1ccc(C(=O)CSc2n[nH]c(=O)[nH]c2=O)cc1	-0.3	4	-5	1	1.9	·	·	·
COc1ccc(C)cc1NC(=O)c1ccc2c(SCC(=O)O)c3c(nc2c1)CCCC3	·	·	-12	45*	·	-20	-2	-3
OCCNC(=S)NCCc1ccccc1	-1	0	-4	-2	0.052	-20	·	·
CCOc1ccccc1N=c1oc2cc(O)ccc2cc1C(=O)NCC1CCCO1 (stereo not given)	-0.61	0	-52	61*	-1.1	·	5	-1
CCOc1ccc(CN(C)CC(=O)Nc2ccc(N3CCOCC3)cc2)cc1OC	-2.3	0	-16	2	1.2	3	·	·
O=[N+]([O-])c1ccc(N2CCN(CCO)CC2)cc1Sc1nc2ccccc2[nH]1	0.13	0	-3	-1	0.47	·	·	·
CCOc1ccc(CCNC(=O)COC(=O)c2nc3nc(C)cc(C)n3n2)cc1OCC	0.49	1	-34	2	·	1	·	·
COc1ccccc1/C=C(/C(=O)OCC(=O)Nc1ccccc1C)c1ccccc1	1.3	4	5	-1	·	-5	·	·
C=CCc1cc(Cl)ccc1OC(=O)Nc1cccc(Cl)c1	-0.13	·	-12	1	-0.38	0	·	·
CCOC(=O)CNC(=O)C1COc2ccccc2O1 (stereo not given)	1.1	·	-5	-1	2	-1	·	·
CC(C)(C)c1ccc(OCC(=O)Nc2ccc3c4c(cccc24)C(=O)NC3=O)cc1	-0.64	1	-11	19*	-0.47	-7	1	-4
NC1=NC(c2ccccc2)N=C(Nc2ccccc2)N1 (stereo not given)	-0.59	·	-2	-1	·	3	·	·
O=c1c2c3c(sc2nc2sc(CN4CCOCC4)cn12)CCCC3	-0.57	0	-13	41*	·	2	-2	-4
CC(=O)N1CCN(c2ccccc2NC(=O)COc2ccc(Cl)cc2Cl)CC1	-1.7	2	-18	0	0.1	6	·	·
COC(=O)C(C)(C)ONC(=O)Nc1ccccc1	1.4	0	5	194*	·	-27	-2	-3
Cn1nnc(NC(=O)C(c2ccccc2)c2ccccc2)n1	·	4	1	0	·	-14	·	·
CCCCN1Cc2c(nc3cc(-c4ccco4)[nH]n3c2=O)C1=O	·	·	5	-1	·	-7	·	·
O=C(CCn1c(=S)oc2ccccc21)NC1CCCCCCC1	0.48	·	-2	0	0.55	4	·	·
O=C(NC(=S)N1CCCc2ccccc21)c1ccco1	3.3	0	-4	-1	·	-20	·	·
CCc1ccc(/C(C)=N/NC(=O)c2ccccn2)cc1	0.29	1	6	12*	0.57	5	-3	-6
Cc1cccc(NC(=O)c2sc(C)nc2C)c1	0.91	-1	-2	-1	0.25	·	·	·
O=C(CCC1CCCCC1)Nc1nccs1	·	1	-4	126*	-0.4	-9	-1	-2
COCn1c(-c2cccc(Br)c2)nc2ccccc21	-1.4	-1	15	82*	-2	23	0	7
